This is part of a sample that, as a whole, favours compounds with a hit. Of some 79,000 tested, about 15% had one in any assay. A number with no mark means an inactive call. Calls of active or inactive are those of the source. No stated cut-off is given here; in the data, active means growth inhibition above about 70%; inactive means the rest.

The assay is described as follows: NCI Yeast Anticancer Drug Screen. Data for the wt2 strain (AID 169).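 Further: 0% = growth of vehicle-treated yeast cultures.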 Particulars: S. cerevisiae wt2 strain growth inhibition, hits give high values. As to the method: Growth inhibition of yeast strains with defined genetic alterations is measured as a screen for potential anti-cancer activity. Selected strains with alterations in DNA damage repair or cell cycle control were exposed to compounds and growth inhibition was measured relative to vehicle treated controls. The strain used in this assay is wt2

In the case of `CC1=C(CO)C2=C(C)C3(CC3)[C@@](C)(O)C(=O)C2=C1`, the growth inhibition is -2% (at 1.2 µM); 0% (at 3.7 µM); -1% (at 11.0 µM); -1% (at 33.0 µM); 3% (at 100.0 µM).

`CCN(CC)CCBr`: the growth inhibition (at 1.2 µM) is -1%; the growth inhibition (at 3.7 µM) was 6%; the growth inhibition (at 11.0 µM) was 0%; the growth inhibition (at 33.0 µM) was -3%; the growth inhibition (at 100.0 µM) is -3%.

In the case of `Nc1nc(N)c(-c2ccc(Cl)c(Cl)c2)c(CP(Cl)(Cl)(Cl)Br)n1`, the growth inhibition by setting is: (at 1.2 µM) 7%; (at 3.7 µM) 18%; (at 11.0 µM) 56%; (at 33.0 µM) 80% (active); (at 100.0 µM) 94% (active).

`C[CH2][Sn]1([CH2]C)[O]C2C(O)OC(CO)C(O)C2[O]1` (stereo not given): the growth inhibition reads like this: (at 1.2 µM) -58%; (at 3.7 µM) -42%; (at 11.0 µM) -27%; (at 33.0 µM) 15%; (at 100.0 µM) 82% (active).

With `O=C(O)C1C2C=CC(C2)C1c1ccccc1` (stereo not given), the growth inhibition is, setting by setting: (at 1.2 µM) -2%; (at 3.7 µM) 5%; (at 11.0 µM) -4%; (at 33.0 µM) -3%; (at 100.0 µM) 8%.

On to `CCC1(O)C(=O)OCc2c1cc1n(c2=O)Cc2cc3ccccc3nc2-1` (stereo not given), for which the growth inhibition is 6% (at 1.2 µM); 4% (at 3.7 µM); -1% (at 11.0 µM); 1% (at 33.0 µM); 10% (at 100.0 µM).

As for `CC[C@](O)(C(=O)O)c1cc2n(c(=O)c1CO)Cc1cc3ccccc3nc1-2`, the growth inhibition by setting is: (at 1.2 µM) -3%; (at 3.7 µM) 13%; (at 11.0 µM) 81% (active); (at 33.0 µM) 95% (active); (at 100.0 µM) 94% (active).

Consider `N#Cc1cc(N(CCCl)CCCl)c([N+](=O)[O-])cc1[N+](=O)[O-]`, for which the growth inhibition was 4% (at 1.2 µM); 6% (at 3.7 µM); 8% (at 11.0 µM); 36% (at 33.0 µM); 80% (active) (at 100.0 µM).

The values are drawn from PubChem BioAssay (NCI).
